TDP1 block: TDP1 (human) enzyme inhibition | Q9NUW8 | recombinant TDP1, AlphaScreen DNA substrate cleavage | Potency, µM (highest dose often 130 µM), for the others: at the top dose activity change, negative = inhibition, hits mostly inhibitors | hit rate 0.28% among 350,000 | AID 485290; note: potency is the fitted concentration of half-maximal effect; % is set by controls: 0 for no effect and ±100 for the full control effect; nearly all actives have a fitted effect of over 40% in size
Target sequence (Q9NUW8 whole entry, looked up): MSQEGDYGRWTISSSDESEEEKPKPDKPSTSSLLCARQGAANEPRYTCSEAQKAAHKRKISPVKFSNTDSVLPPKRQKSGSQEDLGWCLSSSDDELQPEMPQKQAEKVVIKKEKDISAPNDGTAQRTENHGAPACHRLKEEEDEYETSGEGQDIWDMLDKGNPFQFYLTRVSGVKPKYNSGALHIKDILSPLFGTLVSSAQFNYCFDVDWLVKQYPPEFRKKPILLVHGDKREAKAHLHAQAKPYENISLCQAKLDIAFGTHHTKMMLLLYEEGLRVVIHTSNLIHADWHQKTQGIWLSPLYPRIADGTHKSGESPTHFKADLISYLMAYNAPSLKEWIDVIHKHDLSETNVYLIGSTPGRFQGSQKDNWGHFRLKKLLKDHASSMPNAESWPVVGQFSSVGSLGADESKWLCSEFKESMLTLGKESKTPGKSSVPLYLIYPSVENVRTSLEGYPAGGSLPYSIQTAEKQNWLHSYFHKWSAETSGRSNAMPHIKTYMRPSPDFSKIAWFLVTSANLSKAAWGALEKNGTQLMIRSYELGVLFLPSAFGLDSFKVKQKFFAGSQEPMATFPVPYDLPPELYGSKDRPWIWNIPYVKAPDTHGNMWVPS
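Steps: enzyme plus compound, 15 min RT; add biotin/phosphotyrosine-FITC oligonucleotide (15 nM final), react 5 min; add donor/acceptor beads (10 ug/ml final), 10 min; read AlphaScreen. Tdp1 at 1 nM final.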
TDP1 cell CPT: growth inhibition of DT40 Tdp1-/-;hTDP1 cells with camptothecin (screen for TDP1 inhibitors); hit rate 12% among 420,000; AID 686979; chicken DT40 Tdp1-/-;hTDP1 cells + 20 nM CPT, ATP luminescence, 48 h; Potency, µM (titrated, usually from 46.2 µM), for the others: at the top dose activity change, negative = growth inhibition, actives largely listed as inhibitors; note: potency is the fitted concentration of half-maximal effect; % is set by controls: 0 for no effect and ±100 for the full control effect; nearly all actives have a fitted effect of over 55% in size
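Chicken DT40 Tdp1-/- cells complemented with human TDP1, 400 cells/well, exposed to compounds plus 20 nM camptothecin for at least 48 h at 37 C; viability read as ATP content by CellTiter-Glo luminescence.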
TGFb inhibitor: blocks TGF-b signaling | hit rate 1.2% among 410,000 | AID 588855 | HepG2 CAGA-GFP TGF-b/SMAD3 reporter, GFP fluorescence, 18 h; TGF-beta stimulated, 500 pg/mL final | Potency, µM (doses to about 46.1 µM), for inactives: top-dose activity, negative = inhibition, usual class: inhibitors; note: potency is the fitted concentration of half-maximal effect; % is set by controls: 0 for no effect and ±100 for the full control effect; nearly all actives have a fitted effect of over 65% in size
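Per well, imaged GFP fluorescence of HEPG2 CAGA-GFP cells gives the signal; cells get compound, then TGF-beta (500 pg/mL final), 18 h at 37 degrees C; %Activity versus -TGF-beta and +DMSO controls.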
DT40 TDP1 no CPT: qHTS for Inhibitors of human tyrosyl-DNA phosphodiesterase 1 (TDP1): qHTS in cells in absence of CPT. DT40 Tdp1-/- hTDP1 cells, no CPT, ATP luminescence, 48 h. Potency, µM (series often up to 46.2 µM), without a hit: at the highest dose activity change, negative = growth inhibition, hits mostly inhibitors. hit rate 15% among 420,000; note: potency is the fitted concentration of half-maximal effect; % is set by controls: 0 for no effect and ±100 for the full control effect; nearly all actives have a fitted effect of over 55% in size
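Stably hTDP1-transfected Tdp1-null chicken DT40 cells were treated with library compounds minus camptothecin and grown for at least 48 hr at 37 °C, after which cellular ATP was quantified by luminescence.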
HepG2 tox-1: HepG2 cytotoxicity, counter-screen for TGF-b inhibitors; HepG2 CAGA-GFP viability, ATP luminescence, 18 h; hit rate 0.76% among 410,000; Potency, µM (top dose mostly 46.1 µM), for inactives: at the highest dose activity change, negative = cytotoxicity, most hits filed as cytotoxic; note: potency is the fitted concentration of half-maximal effect
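CellTiter-Glo luminescence gave cytotoxicity after 18 hours at 37 degrees C. The cells were HepG2 CAGA-GFP in 1% FBS DMEM, stimulated with 500 pg/mL TGF-beta after compound addition. %Activity was normalised to no-cell wells (complete cell-killing) and DMSO (no toxicity), and curves were fitted and classified.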
IL1B secr inh: inhibitors of inflammasome signaling (IL-1 beta secretion) | THP-1 LPS/ATP IL-1B secretion, AlphaLISA, 16 h; stronger effect = lower value | hit rate 4.7% among 360,000 | AID 743279 | activity change, % at 57.5 µM; in the data active = activity change below about -50%; inconclusive = mostly about -30% to -49%; note: % is set by controls: 0 for no effect and ±100 for the full control effect
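THP-1 cells pretreated 1 hr with compounds (up to 57.5 uM final), then stimulated with LPS (250 ng/mL final) plus ATP (1.25 mM final); secreted IL-1B measured by AlphaLISA after 16 hr, decreased signal indicating inhibition.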
TGFb confirm: TGF-b pathway inhibition, cherry-pick retest; hit rate 63% among 1,600; shares compounds with TGFb inhibitor; Potency, µM (top dose mostly 46.1 µM), inactives show at the highest dose activity, negative = inhibition, actives largely listed as inhibitors; AID 720534; HepG2 CAGA-GFP TGF-b reporter, GFP fluorescence, 18 h; cells stimulated with TGF-beta, 500 pg/mL; note: potency is the fitted concentration of half-maximal effect; % is set by controls: 0 for no effect and ±100 for the full control effect; nearly all actives have a fitted effect of over 65% in size
HepG2 tox-2: toxic to HepG2 cells in TGF-b counterscreen; shares compounds with TGFb inhibitor; HepG2 CAGA-GFP viability, ATP luminescence, 18 h; cells stimulated with TGF-beta, 500 pg/mL; Potency, µM (doses to about 46.1 µM), inactives show at the top dose activity, negative = cytotoxicity, hits mostly inhibitors; hit rate 27% among 1,600; AID 720535; note: potency is the fitted concentration of half-maximal effect; % is set by controls: 0 for no effect and ±100 for the full control effect; nearly all actives have a fitted effect of over 70% in size
TGFb CCL64 inh: TGF-b inhibition, CCL64 orthogonal assay; shares compounds with TGFb inhibitor; CCL64 CAGA-GFP reporter, TGF-b stimulated, GFP fluorescence, 18 h; AID 720536; Potency, µM (highest dose often 46.1 µM), without a hit: top-dose activity, negative = inhibition, most hits filed as inhibitors; hit rate 41% among 1,600; note: potency is the fitted concentration of half-maximal effect; nearly all actives have a fitted effect of over 65% in size
COP TGFb inh: validation of TGF-b inhibitors in HepG2 COP promoter reporter; shares compounds with TGFb inhibitor; HepG2 COP-GFP TGF-b reporter, GFP fluorescence, 18 h; cells stimulated by added recombinant TGF-beta; Potency, µM (doses to about 46.1 µM), inactives show at the top dose activity, negative = inhibition, usual class: inhibitors; hit rate 3% among 1,600; AID 720537; note: potency is the fitted concentration of half-maximal effect; nearly all actives have a fitted effect of over 70% in size
An asterisk follows results filed as active; ? = inconclusive; nt = no result given; [ ] = another dose, or the depositor's remark. A selection: hits, their analogues and other compounds. The true share with any hit is near 18%. Unless noted, calls come from the whole dose curve; as a rule, active = well fitted curve in the direction sought with a large enough effect; inconclusive = small, poorly fitted or top-dose-only effect, or another doubt; inactive = no such curve, though single readings can be large; an effect the other way counts as inactive or inconclusive.

SMILES	TDP1 block	TDP1 cell CPT	TGFb inhibitor	DT40 TDP1 no CPT	HepG2 tox-1	IL1B secr inh	TGFb confirm	HepG2 tox-2	TGFb CCL64 inh	COP TGFb inh
CC(C)C[C@@H](CN1CCCC1CN1C(=S)NC[C@@H]1Cc1ccc(O)cc1)N1C[C@H](Cc2ccccc2)N(CCc2ccccc2)C1=S (some centres undefined)	nt	?	?	15µM*	-60%	-16	?	-20%	?	27%
O=C(NC1CCCCC1)C(c1cccnc1)N(C(=O)CCl)c1cccc(Cl)c1 (centres undefined)	5%	2.1µM*	10µM*	2.1µM*	22µM*	-93*	5.8µM*	9.2µM*	4.6µM*	?
O=C(Nc1ccc(Br)cc1F)c1nc[nH]c1C(=O)N1CCc2ccccc2C1	nt	?	-1%	?	-1%	14	nt	nt	nt	nt
Cc1ccc2nc(SCC(=O)Nc3cc(C(F)(F)F)ccc3N3CCOCC3)[nH]c2c1	4%	0.82µM*	10µM*	0.82µM*	-20%	29	1.8µM*	-9%	0.73µM*	-19%
CN(Cc1ccccc1)C(=O)CSc1n[nH]c(N)n1	nt	6%	-8%	3%	-3%	-4	nt	nt	nt	nt
Nc1ccccc1C(=O)NC(=O)Nc1ccc(Oc2ncc(Br)cn2)c(Cl)c1	nt	0.0052µM*	?	0.018µM*	0%	29	?	-8%	5.8µM*	-18%
CCc1nc2c(OCc3ccccc3)cccn2c1N(C)C(=O)c1ccc(OC)cc1	nt	-23%	-1%	?	4%	23	nt	nt	nt	nt
C#CCOCCOCCOCCNc1nc(N2CCN(C(=O)Cn3cc(CCO)nn3)CC2)nc(N2CCN(C(=O)[C@H](Cc3ccc(O)cc3)n3cc(CCO)nn3)CC2)n1	nt	-26%	?	-7%	3%	18	nt	nt	nt	nt
COc1cccc(C(=O)NCC(c2ccco2)N2CCOCC2)c1 (centres undefined)	nt	-11%	-3%	-8%	1%	10	nt	nt	nt	nt
O=C(NCCS(=O)(=O)N1CCN(c2ccccc2F)CC1)c1cccc(Br)c1	1%	-14%	?	19%	0%	9	nt	nt	nt	nt
COc1ccc2[nH]c3c(c2c1)CCN1C(=O)C(CC(=O)NCC24CC5CC(CC(C5)C2)C4)C[C@H](C(=O)N2CCOCC2)[C@@]31CCC1CCCC1 (some centres undefined)	1%[56.1 µM]	?	11µM*	?	12%	-62*	4.6µM*	-22%	5.8µM*	19%
CC(NC(=O)C1CCN(CCOc2ccc(Cl)cc2)CC1)c1cccc2ccccc12 (centres undefined)	nt	16µM*	6.3µM*	?	11µM*	?	26µM*	18µM*	?	-27%

Source: PubChem BioAssay
